The target in experiment [1] is Lysosomal acid glucosylceramidase (Homo sapiens) (UniProt P04062). The experiment is described as follows: Glucocerebrosidase-p2 (AID 348; in the data active = potency below about 10 µM; note: potency is the fitted concentration of half-maximal effect). The settings on record: purified GBA, blue fluorogenic substrate, 40 min. In a few lines: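 Compounds titrated from 0.6 nM upwards against 0.2 nM enzyme in pH 5.9 citric acid/KH2PO4, taurocholate, tween-20; blue fluorogenic substrate 80 uM, 40 min room temperature, stopped and read Ex 365/Em 440 for AC50.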
Sequence of Lysosomal acid glucosylceramidase (Homo sapiens) (P04062 whole entry, looked up): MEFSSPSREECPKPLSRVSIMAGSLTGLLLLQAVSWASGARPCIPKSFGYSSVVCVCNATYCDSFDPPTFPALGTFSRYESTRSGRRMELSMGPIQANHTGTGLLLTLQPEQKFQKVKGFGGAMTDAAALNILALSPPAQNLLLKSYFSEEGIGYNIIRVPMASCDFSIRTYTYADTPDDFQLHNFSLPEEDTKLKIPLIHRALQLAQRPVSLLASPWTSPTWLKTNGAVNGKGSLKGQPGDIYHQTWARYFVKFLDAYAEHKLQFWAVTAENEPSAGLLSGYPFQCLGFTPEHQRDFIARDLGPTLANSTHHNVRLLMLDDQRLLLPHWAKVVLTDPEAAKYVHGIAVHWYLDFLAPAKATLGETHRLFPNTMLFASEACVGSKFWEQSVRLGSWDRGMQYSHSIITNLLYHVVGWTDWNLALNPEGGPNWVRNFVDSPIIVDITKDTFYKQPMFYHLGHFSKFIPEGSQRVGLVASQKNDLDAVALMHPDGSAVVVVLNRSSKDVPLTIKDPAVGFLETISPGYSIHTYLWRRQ

In experiment [2] the target is Glucocorticoid receptor (Homo sapiens) (UniProt P04150). The experiment is described as follows: GR-GFP Redistribution (AID 450;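 active = compounds whose dose series gives a full or clear partial fitted curve of increased nuclear translocation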; note: potency is the fitted concentration of half-maximal effect). The settings on record: U2OS GR-GFP nuclear translocation, laser cytometry, 2 h.
Sequence of Glucocorticoid receptor (Homo sapiens) (P04150 whole entry, looked up): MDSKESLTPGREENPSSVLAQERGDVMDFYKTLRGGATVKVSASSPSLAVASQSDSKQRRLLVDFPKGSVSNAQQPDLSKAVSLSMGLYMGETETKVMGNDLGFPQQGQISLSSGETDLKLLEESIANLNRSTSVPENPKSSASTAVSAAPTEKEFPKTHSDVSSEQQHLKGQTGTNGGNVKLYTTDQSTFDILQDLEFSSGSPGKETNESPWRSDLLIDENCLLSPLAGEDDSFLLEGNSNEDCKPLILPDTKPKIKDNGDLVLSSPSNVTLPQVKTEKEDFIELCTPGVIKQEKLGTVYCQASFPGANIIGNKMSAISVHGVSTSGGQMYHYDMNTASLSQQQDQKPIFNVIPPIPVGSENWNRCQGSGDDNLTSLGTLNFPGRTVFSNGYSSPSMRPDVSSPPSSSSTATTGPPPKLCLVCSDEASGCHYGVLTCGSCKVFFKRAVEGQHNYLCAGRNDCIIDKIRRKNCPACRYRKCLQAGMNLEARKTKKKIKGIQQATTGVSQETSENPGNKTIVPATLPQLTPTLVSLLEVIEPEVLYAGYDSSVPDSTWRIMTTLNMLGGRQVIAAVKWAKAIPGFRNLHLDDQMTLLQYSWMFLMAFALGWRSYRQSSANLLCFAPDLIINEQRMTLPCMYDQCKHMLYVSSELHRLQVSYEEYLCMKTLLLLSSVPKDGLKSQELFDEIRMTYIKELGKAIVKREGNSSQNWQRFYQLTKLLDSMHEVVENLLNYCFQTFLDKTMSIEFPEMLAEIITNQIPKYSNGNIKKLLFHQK
For experiment [3] the target is unchanged. The experiment is described as follows: GR-EFC Redistribution (AID 451; calls by dose curve; note: potency is the fitted concentration of half-maximal effect). The settings on record: CHO-K1 GR-EFC translocation, beta-gal luminescence, 2 h. In a few lines:
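CHO-K1 cells stably expressing nuclear-localized β-gal enzyme acceptor and GR fused C-terminally to the enzyme donor fragment; ligand-driven nuclear translocation restores β-gal by complementation. Compounds titrated up to 46 uM final, 2 h at 37 °C; luminescence read.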

Experiment [4] concerns the target 3',5'-cyclic-AMP phosphodiesterase 4B (Homo sapiens) (UniProt Q07343). Put plainly: qHTS Assay for Inhibitors of PDE-IV (AID 607; active = well fitted activation curve with a large enough effect in the main read-out, with a control signal flat, not every such curve was filed as active; note: % of control where 0% means no effect). The settings on record: HEK293 ACTOne CNG channel cells, membrane potential fluorescence; series mostly up to 22.9 µM. In a few lines:
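ACTOne HEK293 cells carry a modified cAMP-gated CNG channel and express endogenous PDE4; plated 1000 cells/well, compounds up to 22.9 uM final. Membrane-potential dye fluorescence (ex 535/em 590) was read; parental cells received 10 uM forskolin + 100 uM RO 20-1724.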
In general terms: qHTS replaces the single test concentration by a dilution series.

Experiment [5] in a line: qHTS Assay for Lipid Storage Modulators (AID 1519; calls by dose curve). The settings on record: Drosophila S3 cells, BODIPY lipid droplet/cell ratio, laser cytometry, cells loaded with oleic acid; for activity change, negative = inhibition: at 57.5 µM (top of the series). An outline of the steps:
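Cells seeded at 5,000 per well were treated with compounds over a concentration series and loaded with oleic acid (400 uM, as added). Lipid droplet fluorescence (488 nm excitation, 500-530 nm channel) was read by laser-scanning cytometry and normalized to 20 uM Triacsin C.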

The target in experiment [6] is Dual specificity protein kinase CLK4 (Homo sapiens) (UniProt Q9HAZ1). The experiment is described as follows: qHTS Assay for Inhibitors of CDC-like Kinase 4 (Kinase-Glo Assay) (AID 1770). Note: % is set by controls: 0 for no effect and ±100 for the full control effect; nearly all actives have a fitted effect of over 65% in size. The settings on record: recombinant Clk4, Kinase-Glo ATP depletion luminescence; series mostly up to 66.7 µM. In a few lines:
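Luminescent ATP-depletion read-out (Kinase-Glo) after 4.5 h room-temperature reaction of Clk4 (25 nM final) with RS peptide (100 uM) and ATP (1 uM), pH 7.5 Tris buffer with MgCl2 and DTT.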

Experiment [7] has the same target. The experiment is described as follows: qHTS Assay for Inhibitors of CDC-like Kinase 4 (ADP-Glo Assay) (AID 1771). Note: % is set by controls: 0 for no effect and ±100 for the full control effect; nearly all actives have a fitted effect of over 70% in size. The settings on record: recombinant CLK4, ADP-Glo luminescence; series mostly up to 80 µM. In a few lines: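 Luminescence from ADP-Glo reports ADP produced by 25 nM Clk4 acting on 100 uM RS repeat peptide with 1 uM ATP over 1 hr at room temperature; residual ATP is depleted before ADP is converted to ATP for detection.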

The target is the same in experiment [8]. The experiment is described as follows: qHTS Assay for Inhibitors of CDC-like Kinase 4 (ADP-FP Assay) (AID 1795). Note: % is set by controls: 0 for no effect and ±100 for the full control effect; nearly all actives have a fitted effect of over 60% in size. The settings on record: Transcreener ADP fluorescence polarization; series mostly up to 50 µM. An outline of the steps:
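Kinase activity was measured as ADP production using Transcreener orange tracer (4 nM) and ADP antibody (1 ug/mL) fluorescence polarization, with ADP calculated from a calibration curve. The 1 h reaction contained 6.25 nM Clk4, 1 uM ATP and 100 uM RS peptide at pH 7.5 with Mg2+.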

Experiment [9] concerns the target Ubiquitin carboxyl-terminal hydrolase 1 (Homo sapiens) (UniProt O94782). The experiment is described as follows: Inhibitors of USP1/UAF1: Pilot qHTS (AID 504865).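 Note: rhodamine fluorescence freed from ubiquitin-rhodamine substrate followed over time; top concentration of the series differs between compounds; % is set by controls: 0 for no effect and ±100 for the full control effect; nearly all actives have a fitted effect of over 35% in size.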 The settings on record: purified USP1/UAF1, Ub-rhodamine cleavage fluorescence; series mostly up to 54.9 µM. An outline of the steps:
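Deubiquitinase activity followed as kinetic rhodamine fluorescence release from 150 nM Ub-Rho. 1 nM USP1/UAF1 with compound, after 15 min room-temperature preincubation, in HEPES pH 7.8 buffer containing TCEP, EDTA, BSA and Tween-20.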

The nature of experiment [10]: Confirmatory qHTS for small molecule stabilizers of the endoplasmic reticulum resident proteome: Secreted ER Calcium Modulated Protein (SERCaMP) assay (AID 1508628). Note: nearly all actives have a fitted effect of over 40% in size. Note: potency is the fitted concentration of half-maximal effect. The settings on record: SERCaMP secreted luciferase ER calcium/proteostasis reporter; series mostly up to 76.3 µM. An outline of the steps:
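SH-SY5Y cells stably expressing GLuc-SERCaMP, treated 16 h with compound (primary 1.53, 7.67, 38.3 uM; confirmation 11 concentrations, up to 76.6 uM), then 100 nM thapsigargin for 4 h. Secreted Gaussia luciferase in medium read by coelenterazine luminescence.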

Experiment [11] in a line: AP1 Signaling Pathway (AID 357; active = well fitted curve in either direction with a large enough effect, not every such curve was filed as active;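 note: ME-180 reporter cells stimulated with EGF at its EC50 level; % is set by controls: 0 for no effect and ±100 for the full control effect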). The settings on record: ME-180 AP-1-bla reporter, EGF-induced, beta-lactamase ratio, 5 h; at 7.69 µM (top of the series) unless noted. An outline of the steps:
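Read-out was the 460nm/530nm emission ratio (excitation 405nm) after CCF4 loading for 2.5 hours at room temperature. Cells carried an AP-1-driven beta-lactamase reporter, were stimulated with EC50 EGF plus compound for 5 hours, and AC50 values came from titrations.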

Experiment [12] deals with Cytochrome P450 1A2 (Homo sapiens) (UniProt P05177). Put plainly: p450-cyp1a2 (AID 410; calls by dose curve; note: potency is the fitted concentration of half-maximal effect). The settings on record: recombinant CYP1A2, luciferin-ME demethylation, luminescence; series mostly up to 57 µM. In a few lines:
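Luminescent readout of luciferin formed from Luciferin-ME by human CYP1A2; data normalized against complete inhibition by 57 uM furafylline. Enzyme 20nM, substrate 100uM at Km, 100mM KPO4 buffer, 60 min reaction at room temperature.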

Experiment [13] can be described thus: Stat Signaling Pathway (AID 446; active = well fitted curve in either direction with a large enough effect, not every such curve was filed as active;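 note: ME-180 cervical cancer cells given 40 pM IL-6 alongside compound; SIE-controlled beta-lactamase reporter measured as 460/530 nm FRET emission ratio; % is set by controls: 0 for no effect and ±100 for the full control effect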). The settings on record: ME-180 SIE beta-lactamase reporter, IL-6 stimulated, 5 h; at 7.69 µM (top of the series) unless noted. In a few lines: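 ME-180 SIE-bla cells; overnight plating; cpd + IL-6 40 pM, 5 h, 37 C; LiveBLAzer 2.5 h RT; 460/530 nm emission ratio. Normalized to 300 pM IL-6 and 125 nM JAK inhibitor controls.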

In experiment [14] the target is Mitogen-activated protein kinase 10 (Mus musculus) (UniProt Q61831). The experiment is described as follows: JNK3 AlphaScreen Assay (AID 530; active = well fitted curve in either direction with a large enough effect, not every such curve was filed as active;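 note: kinase came from lysate of stimulated human HepG2 cells; signal reports phosphorylation of biotinylated GST-cJun 1-79 at Ser73 with 10 µM ATP; % is set by controls: 0 for no effect and ±100 for the full control effect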). The settings on record: JNK3 lysate, c-Jun phosphorylation; series mostly up to 57.1 µM. An outline of the steps:
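Inhibitors reduce antibody binding to phosphorylated biotin-cJun, lowering AlphaScreen luminescence. Lysates from HepG2 cells pre-activated by IL-1beta plus TNF-alpha supplied JNK3; compounds were titrated.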

Experiment [15] is described as follows: Confirmation and Secondary Assay for Modulators of Hemoglobin Beta Chain Splicing at IVS2 654 locus (AID 910).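 Note: per-well total GFP intensity by laser scanning cytometry after 2-day treatment; % of control where 0% means no effect.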 The settings on record: HeLa EGFP-654 splicing reporter, GFP fluorescence, 48 h; series mostly up to 38.3 µM. An outline of the steps: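 HeLa cells stably carrying EGFP interrupted by mutant beta-globin IVS2-654 intron (CMV-driven) were treated with compound for 2 days at 37C; corrected splicing was scored as total peak GFP intensity per well (488 nm excitation, 500-520 nm emission).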

Experiment [16] is described as follows: Confirmation and Secondary Assay for Modulators of Hemoglobin Beta Chain Splicing at IVS2 705 locus (AID 930).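 Note: HeLa cells stably expressing the EGFP-705 splicing reporter; GFP fluorescence per well restored by corrected splicing of the IVS2-705 intron in EGFP; % of control where 0% means no effect.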 The settings on record: HeLa EGFP-705 splicing reporter, GFP fluorescence, 48 h; series mostly up to 38.3 µM. In a few lines:
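Stable HeLa line with EGFP disrupted by mutant beta-globin intron 2 (705). Overnight attachment, then 2 days of compound at 37C, 5% CO2. Signal: peak GFP intensity summed over objects 5-250 µm.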

Experiment [17] can be described thus: NFAT Signaling Pathway (AID 444; active = well fitted curve in either direction with a large enough effect, not every such curve was filed as active;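 note: carbachol stimulus at about its EC50 of 1 µM final; % is set by controls: 0 for no effect and ±100 for the full control effect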). The settings on record: Jurkat NFAT-bla M1, carbachol, beta-lactamase ratio, 5 h; at 7.69 µM (top of the series) unless noted. In a few lines: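 Jurkat cells carrying an NFAT-driven β-lactamase reporter and co-transfected muscarinic M1 receptor were treated with compound plus carbachol (1 uM final, an EC50 level) for 5 h at 37 °C. CCF4 loading followed for 1 h at RT; 460/530 nm ratio gave %activity.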

Experiment [18] concerns the target Cytochrome P450 3A4 (Homo sapiens) (UniProt P08684). The experiment is described as follows: qHTS Assay for Activators of Cytochrome P450 3A4 (AID 885). Note: nearly all actives have a fitted effect of over 65% in size. The settings on record: recombinant CYP3A4, Luciferin-PPXE luminescence, 60 min; series mostly up to 57.1 µM. An outline of the steps:
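20nM CYP3A4 + 25uM Luciferin-PPXE (=KM), 200mM KPO4; cpd 10 min RT; NADPH regen, 60 min RT; stop w/ detection buffer, 20 min; luminescence. Normalized to 57 uM ketoconazole.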

Experiment [19] is described as follows: Counterscreen qHTS for small molecule stabilizers of the endoplasmic reticulum resident proteome: GLuc-NoTag assay (AID 1508627).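 Note: SH-SY5Y cells given compound then 100 nM thapsigargin to empty ER calcium; 0% = thapsigargin alone and -100% = DMSO vehicle control.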 The settings on record: Gaussia luciferase NoTag secretion counterscreen, luminescence, thapsigargin 100 nM for final 4 h; series mostly up to 76.4 µM. In a few lines:
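SH-SY5Y cells stably expressing constitutively secreted GLuc (no SERCaMP tag) were pre-incubated 5 h, treated with compound for 19 h, then 100 nM thapsigargin for 4 h at 37C; medium GLuc read by coelenterazine luminescence.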
For orientation: The purpose of a counterscreen is to sort out artefacts and off-target activity.

Where [20] appears, read: measured here: cell count channel max response.
The mark [21] stands for this setting: measured here: lipid channel max response.

Inconclusive results are not listed. Active and inactive are the calls of the source. Unless noted, calls come from the whole dose curve; as a rule, active = well fitted curve in the direction sought with a large enough effect; inconclusive = small, poorly fitted or top-dose-only effect, or another doubt; inactive = no such curve, though single readings can be large; an effect the other way counts as inactive or inconclusive.

Sequence of Dual specificity protein kinase CLK4 (Homo sapiens) (Q9HAZ1 whole entry, looked up): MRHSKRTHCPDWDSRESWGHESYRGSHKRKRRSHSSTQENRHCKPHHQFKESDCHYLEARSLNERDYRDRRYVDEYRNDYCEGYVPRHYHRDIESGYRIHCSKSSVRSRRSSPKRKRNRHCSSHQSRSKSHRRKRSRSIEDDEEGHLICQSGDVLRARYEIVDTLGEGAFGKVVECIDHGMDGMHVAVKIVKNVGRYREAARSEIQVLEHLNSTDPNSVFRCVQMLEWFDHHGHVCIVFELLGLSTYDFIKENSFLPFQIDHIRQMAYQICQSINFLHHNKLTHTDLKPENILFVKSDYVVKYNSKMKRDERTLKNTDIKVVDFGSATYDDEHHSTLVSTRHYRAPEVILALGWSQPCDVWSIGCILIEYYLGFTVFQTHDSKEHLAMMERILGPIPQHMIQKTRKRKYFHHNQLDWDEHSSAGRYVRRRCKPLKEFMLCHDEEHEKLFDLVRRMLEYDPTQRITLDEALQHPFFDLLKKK
Sequence of Ubiquitin carboxyl-terminal hydrolase 1 (Homo sapiens) (O94782 whole entry, looked up): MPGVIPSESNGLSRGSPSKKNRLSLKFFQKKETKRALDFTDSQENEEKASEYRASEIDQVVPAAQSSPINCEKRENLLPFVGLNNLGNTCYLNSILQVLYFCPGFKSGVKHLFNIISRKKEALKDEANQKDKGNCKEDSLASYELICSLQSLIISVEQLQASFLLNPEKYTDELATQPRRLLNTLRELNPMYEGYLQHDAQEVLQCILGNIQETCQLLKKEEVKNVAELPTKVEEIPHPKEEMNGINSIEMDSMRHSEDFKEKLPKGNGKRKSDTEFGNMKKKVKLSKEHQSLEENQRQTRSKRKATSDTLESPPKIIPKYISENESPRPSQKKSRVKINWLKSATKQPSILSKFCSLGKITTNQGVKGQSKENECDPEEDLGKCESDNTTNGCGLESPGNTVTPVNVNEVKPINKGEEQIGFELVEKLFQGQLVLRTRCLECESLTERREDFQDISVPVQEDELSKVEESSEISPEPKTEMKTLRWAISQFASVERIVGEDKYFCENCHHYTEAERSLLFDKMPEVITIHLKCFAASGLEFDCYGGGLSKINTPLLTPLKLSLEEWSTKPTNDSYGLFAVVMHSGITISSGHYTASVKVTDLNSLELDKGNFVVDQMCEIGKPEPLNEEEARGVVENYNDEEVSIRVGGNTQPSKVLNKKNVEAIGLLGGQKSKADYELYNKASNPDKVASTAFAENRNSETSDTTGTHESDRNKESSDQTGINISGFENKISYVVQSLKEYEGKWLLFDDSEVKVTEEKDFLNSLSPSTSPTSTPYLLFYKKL
Sequence of Cytochrome P450 1A2 (Homo sapiens) (P05177 whole entry, looked up): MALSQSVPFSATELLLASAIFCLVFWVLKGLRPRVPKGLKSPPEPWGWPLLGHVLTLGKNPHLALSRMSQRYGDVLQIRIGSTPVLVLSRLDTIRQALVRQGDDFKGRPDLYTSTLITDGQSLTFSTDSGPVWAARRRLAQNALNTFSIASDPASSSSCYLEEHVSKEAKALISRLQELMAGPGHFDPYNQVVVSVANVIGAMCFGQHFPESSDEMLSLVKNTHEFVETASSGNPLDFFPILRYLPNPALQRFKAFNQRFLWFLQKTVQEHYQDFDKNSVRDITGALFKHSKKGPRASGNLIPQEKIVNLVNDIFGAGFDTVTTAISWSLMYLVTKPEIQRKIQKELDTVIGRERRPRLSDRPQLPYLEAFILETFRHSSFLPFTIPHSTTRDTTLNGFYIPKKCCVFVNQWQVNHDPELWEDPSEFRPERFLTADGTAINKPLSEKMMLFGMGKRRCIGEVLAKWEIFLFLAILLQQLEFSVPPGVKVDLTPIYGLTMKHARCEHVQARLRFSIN
Sequence of 3',5'-cyclic-AMP phosphodiesterase 4B (Homo sapiens) (Q07343 whole entry, looked up): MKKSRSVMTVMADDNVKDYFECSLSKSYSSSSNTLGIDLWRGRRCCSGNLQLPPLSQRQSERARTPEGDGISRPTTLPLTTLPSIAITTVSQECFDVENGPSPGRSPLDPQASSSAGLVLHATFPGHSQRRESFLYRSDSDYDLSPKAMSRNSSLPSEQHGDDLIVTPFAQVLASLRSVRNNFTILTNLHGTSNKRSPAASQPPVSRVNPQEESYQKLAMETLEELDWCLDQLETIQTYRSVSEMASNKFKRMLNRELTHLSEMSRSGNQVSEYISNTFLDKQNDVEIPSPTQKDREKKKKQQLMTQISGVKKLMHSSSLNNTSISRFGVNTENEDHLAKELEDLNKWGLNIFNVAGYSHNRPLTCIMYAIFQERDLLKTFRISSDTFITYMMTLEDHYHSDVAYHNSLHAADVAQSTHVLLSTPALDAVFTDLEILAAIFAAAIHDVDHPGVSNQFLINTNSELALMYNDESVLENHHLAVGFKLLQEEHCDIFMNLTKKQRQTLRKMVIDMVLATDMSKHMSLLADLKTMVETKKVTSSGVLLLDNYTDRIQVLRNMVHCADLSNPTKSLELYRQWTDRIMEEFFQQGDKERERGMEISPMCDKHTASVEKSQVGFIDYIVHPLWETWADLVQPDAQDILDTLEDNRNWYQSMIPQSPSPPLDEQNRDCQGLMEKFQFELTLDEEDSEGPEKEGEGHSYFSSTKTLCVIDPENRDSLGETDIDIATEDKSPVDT
Sequence of Cytochrome P450 3A4 (Homo sapiens) (P08684 whole entry, looked up): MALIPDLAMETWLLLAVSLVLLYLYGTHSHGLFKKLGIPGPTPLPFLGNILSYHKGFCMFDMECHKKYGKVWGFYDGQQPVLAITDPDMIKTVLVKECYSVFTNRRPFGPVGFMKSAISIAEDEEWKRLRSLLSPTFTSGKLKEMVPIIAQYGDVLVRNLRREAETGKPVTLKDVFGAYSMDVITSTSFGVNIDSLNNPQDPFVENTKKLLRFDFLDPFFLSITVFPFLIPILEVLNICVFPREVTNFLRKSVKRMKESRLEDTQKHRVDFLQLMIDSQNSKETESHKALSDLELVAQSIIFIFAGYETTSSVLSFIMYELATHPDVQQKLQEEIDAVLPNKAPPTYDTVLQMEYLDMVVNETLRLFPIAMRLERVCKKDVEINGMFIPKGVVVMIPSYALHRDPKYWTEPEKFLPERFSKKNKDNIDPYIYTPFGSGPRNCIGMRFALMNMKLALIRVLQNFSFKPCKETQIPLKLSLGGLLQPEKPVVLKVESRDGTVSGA

As to `COc1ccc(-c2nc3cnc(N4CCN(C)CC4)nc3n(Cc3cccc(OC)c3)c2=O)cc1`, the Potency in [1] is > 11.4 µM (inactive); in [2], > 9.22 µM (inactive); in experiment [3], > 46 µM (inactive). Also, the Potency result in [4], in experiment [6], in [7], in experiment [8], in experiment [9] and in experiment [10] was “inactive” each time. Further, in [5], the activity change, negative = inhibition was -2.59% (inactive). The max response in experiment [5] (setting [20]) is 8.4%; in [5] (setting [21]) it was 2.85%.

Take `FC(F)(F)c1ccccc1-c1nc(N2CCNCC2)c2ccccc2n1`: the Potency in experiment [1] was > 11.4 µM (inactive); in [12], 10 µM (active); in experiment [2], > 46 µM (inactive); in experiment [3], > 46 µM (inactive); in experiment [10] it was 20 µM (active). The activity change, negative = inhibition in [11] was 6.77% (inactive); in experiment [5] it was 7.02% (inactive). In addition, the activity, negative = inhibition in experiment [13] was 11.2% (inactive). The outcome in experiment [14], in [15] and in experiment [16] was inactive. Besides, the Potency result in experiment [4] and in experiment [9] was “inactive” in each case. The max response worked out at 13.7% in experiment [5] (setting [20]) and 21.9% in experiment [5] (setting [21]).

Turning to `Cn1cc(-c2nc3cncnc3n(-c3ccccc3)c2=O)c2ccccc21`, the values for the activity change, negative = inhibition in [11] and in experiment [17] were -24% (inactive) and 11.2% (inactive), respectively. The Potency in experiment [12] was 1.58 µM (active); in experiment [3], > 46 µM (inactive). Further, the activity, negative = inhibition in [13] is -2.15% (inactive). Also, the Potency entry in experiment [18], in experiment [6], in experiment [7], in [8], in experiment [9] and in experiment [19] was “inactive” in each case.
